# Results from PubChem BioAssay AID1159580 (chemical genetic matrix, 2015).
# Several values for one entry are separate records, joined by “and”; a condition that tells them apart may be missing. Equal values may be shown once. The campaign covered roughly 5,500 compounds. About 2,000 (36%) were called active. Another 18% or so got no clear call; they are omitted. This is one part of the list. A number with no mark means an inactive call. Rule as the data show it: active = normalized growth mostly below about 0.91 (no sharp cut-off); inconclusive = no clear call, values can overlap the other calls; inactive = mostly above about 0.92.
# Experiment: chemical genetic growth profiling, strain panel (AID 1159580);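 also: tested at 20 µM; growth read once vehicle control cultures reached saturation at 30 °C; 1 = growth at the plate median or of vehicle wells; lower values mean less growth of the strain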
# Conditions: growth OD
structure (smiles),measurement,setting,value
Clc1ccc(C(c2ccccc2Cl)C(Cl)Cl)cc1 (stereo not drawn),normalized growth,"S. cerevisiae deletion strains, locus YNL071W, strain lat1, hits give low values",0.907 (active)
same,normalized growth,"S. cerevisiae deletion strains, locus YNL128W, strain TEP1, hits give low values",1.01 and 1.02
same,normalized growth,"S. cerevisiae deletion strains, locus YNL153C, strain GIM3, hits give low values",1.01
same,normalized growth,"S. cerevisiae deletion strains, locus YNL183C, strain NPR1, hits give low values",0.914
same,normalized growth,"S. cerevisiae deletion strains, locus YNL197C, strain WHI3, hits give low values",1.1
same,normalized growth,"S. cerevisiae deletion strains, locus YNL209W, strain ssb2, hits give low values",0.983
same,normalized growth,"S. cerevisiae deletion strains, locus YNL224C, strain SQS1, hits give low values",1
same,normalized growth,"S. cerevisiae deletion strains, locus YNL233W, strain BNI4, hits give low values",1.01
same,normalized growth,"S. cerevisiae deletion strains, locus YNL248C, strain rpa49, hits give low values",0.99
same,normalized growth,"S. cerevisiae deletion strains, locus YNL250W, strain rad50, hits give low values",0.987
same,normalized growth,"S. cerevisiae deletion strains, locus YNL271C, strain bni1, hits give low values",0.987
same,normalized growth,"S. cerevisiae deletion strains, locus YNL298W, strain CLA4, hits give low values",0.978
same,normalized growth,"S. cerevisiae deletion strains, locus YNL307C, strain MCK1, hits give low values",0.912
same,normalized growth,"S. cerevisiae deletion strains, locus YNL322C, strain KRE1 (second series), hits give low values",0.976
same,normalized growth,"S. cerevisiae deletion strains, locus YNL322C, strain KRE1, hits give low values",1
same,normalized growth,"S. cerevisiae deletion strains, locus YNR049C, strain mso1, hits give low values",0.978
same,normalized growth,"S. cerevisiae deletion strains, locus YNR052C, strain pop2, hits give low values",0.985
same,normalized growth,"S. cerevisiae deletion strains, locus YOL006C, strain TOP1, hits give low values",0.918
same,normalized growth,"S. cerevisiae deletion strains, locus YOL012C, strain htz1",0.884
same,normalized growth,"S. cerevisiae deletion strains, locus YOL147C, strain pex11, hits give low values",0.991
same,normalized growth,"S. cerevisiae deletion strains, locus YOR001W, strain rrp6, hits give low values",0.931
same,normalized growth,"S. cerevisiae deletion strains, locus YOR061W, strain CKA2, hits give low values",1
same,normalized growth,"S. cerevisiae deletion strains, locus YOR069W, strain VPS5, hits give low values",1.01
same,normalized growth,"S. cerevisiae deletion strains, locus YOR070C, strain gyp1, hits give low values",0.996
same,normalized growth,"S. cerevisiae deletion strains, locus YOR080W, strain dia2, hits give low values",0.969
same,normalized growth,"S. cerevisiae deletion strains, locus YOR083W, strain WHI5, hits give low values",0.921
same,normalized growth,"S. cerevisiae deletion strains, locus YOR106W, strain vam3, hits give low values",0.888
same,normalized growth,"S. cerevisiae deletion strains, locus YOR136W, strain idh2, hits give low values",0.976
same,normalized growth,"S. cerevisiae deletion strains, locus YOR144C, strain elg1, hits give low values",0.991
same,normalized growth,"S. cerevisiae deletion strains, locus YOR184W, strain ser1, hits give low values",0.963
same,normalized growth,"S. cerevisiae deletion strains, locus YOR231W, strain MKK1, hits give low values",0.948
same,normalized growth,"S. cerevisiae deletion strains, locus YOR265W, strain rbl2, hits give low values",0.97
same,normalized growth,"S. cerevisiae deletion strains, locus YOR270C, strain vph1, hits give low values",0.789
same,normalized growth,"S. cerevisiae deletion strains, locus YOR290C, strain snf2, hits give low values",0.983
same,normalized growth,"S. cerevisiae deletion strains, locus YOR316C, strain cot1, hits give low values",0.984
same,normalized growth,"S. cerevisiae deletion strains, locus YPL051W, strain arl3, hits give low values",0.956
same,normalized growth,"S. cerevisiae deletion strains, locus YPL055C, strain LGE1, hits give low values",1.03
same,normalized growth,"S. cerevisiae deletion strains, locus YPL078C, strain atp4, hits give low values",0.889 (active)
same,normalized growth,"S. cerevisiae deletion strains, locus YPL106C, strain sse1, hits give low values",1
same,normalized growth,"S. cerevisiae deletion strains, locus YPL240C, strain hsp82, hits give low values",0.983
same,normalized growth,"S. cerevisiae deletion strains, locus YPL241C, strain CIN2, hits give low values",1.01
same,normalized growth,"S. cerevisiae deletion strains, locus YPL256C, strain CLN2, hits give low values",0.908
same,normalized growth,"S. cerevisiae deletion strains, locus YPR119W, strain clb2, hits give low values",0.991
same,normalized growth,"S. cerevisiae deletion strains, locus YPR141C, strain kar3, hits give low values",0.995
same,normalized growth,"S. cerevisiae deletion strains, locus YPR163C, strain tif3, hits give low values",0.992
same,normalized growth,"S. cerevisiae deletion strains, locus YPR167C, strain met16, hits give low values",0.989
same,normalized growth,"S. cerevisiae deletion strains, strain wtn01, hits give low values",0.977
same,normalized growth,"S. cerevisiae strains, strain wild type, hits give low values",1.01
